Experimental data: PubChem BioAssay (NCATS)
Records with an inconclusive call do not appear. Active and inactive are the calls of the source. Calls follow the shape of the dose curve; as a rule, active = well fitted inhibition curve with a large enough effect; inconclusive = small, poorly fitted or top-dose-only effect; inactive = no such curve, though single readings can be large or run the other way.

These compounds were tested on Zika virus NS2B-NS3 protease (unlinked complex) (assay: Primary screen GU Rhodamine qHTS for Zika virus inhibitors: Unlinked NS2B-NS3 protease assay (AID 1347159; also: nearly all actives have a fitted effect of over 60% in size)). Conditions: Recombinant ZIKV NS2B-NS3 protease, Rhodamine110 substrate fluorescence; series mostly up to 107 µM; activity change, negative = inhibition: at the top concentration.
Source text: Avindra Nath, Ph.D., National Institute of Neurological Disorders and Stroke (NINDS), Bethesda, MD
Radhakrishnan Padmanabhan, Ph.D., Georgetown University (GU), Washington D.C.
Zika Virus causes congenital defects, including microcephaly and is associated with Guillain-Barre syndrome, eningoencephalitis and myelitis in infected adult. […] Using a target-based approach, we hope to establish a screening paradigm to uncover novel, cell-active NS2B-NS3 protease (Zika Virus) specific inhibitors from NCATS' collection of small molecules using qHTS.
Four assay panel was created to identify potential Zika Virus inhibitors. Namely, (1) GU unlinked NS2B-NS3 AMC tagged protease qHTS, (2) GU unlinked NS2B-NS3 Rhodamine tagged protease qHTS, (3) NINDS linked NS2B-NS3 AMC tagged protease qHTS, (4) NINDS linked NS2B-NS3 Rhodamine tagged protease qHTS. Active compounds were re-acquired and re-screened to confirm inhibition. Inhibitors were further screened against various confirmatory and counterscreens in dose response format.
Early Translation Branch (ETB)
National Center for Advancing Translational Sciences (NCATS), Rockville, MD
National Institute of Health (NIH), Bethesda, Maryland
Padmanabhan lab provided the NS2B hydrophilic domain and NS3 protease domain in a noncovalent complex used for the unlinked assay. Control compound aprotinin is obtained from Thermo Scientific (#78432; Waltham, Massachusetts). Rhodamine110 substrate ([N-Cbz]-Nle-Lys-Arg-Arg-Rhod110-Arg-Arg-Lys-Nle-[N-Cbz]) was purchased from either Genscript or Bachem.
1536-well Protease (Rhodamine110 Substrate) Assay:
Briefly, 3 microL of enzyme (25 nM final concentration), in assay buffer (10 mM Tris-HCl pH 8.0 with 0.01% Tween 20) were dispensed into a 1,536-well solid-bottom black plate (Greiner Bio One, Monroe, NC). Twenty-three nL of compounds (final concentration range 7.28 nM to 114 microM) or control Aprotinin (final concentration range 3.47 nM to 114 microM) were transferred via Wako Pin-tool (Wako Automation, Richmond, VA). Samples were incubated (room temperature, protected from light) for 15 minutes followed by a 1 microL Rhodamine110 substrate addition (1.5 microM final concentration). Plates were then immediately read on a ViewLux High-throughput CCD imager (PerkinElmer, Waltham, MA) equipped with FITC fluorescence optics (480(20) nm excitation, 540(25) nm emission), then incubated (room temperature, protected from light) for 15 minutes (~15% conversion). The change in fluorescence intensity over the 15-minute reaction period was normalized against no-inhibitor and no-enzyme controls and the resulting percent inhibition data were fitted to a 4-parameter Hill equation. Aprotinin was used as intraplate control.
% is scaled to controls: 0 for no effect and ±100 for the full control effect; potency is read from the fitted curve at half-maximal effect.

SMILES | activity change, negative = inhibition | Potency
Cc1[nH]c2ccccc2c1C1=C(NCCc2ccc(F)cc2)C(=O)N(C)C1=O | -20.4% (inactive) | –
CC(=O)OCC1(O)CCC2C(COC3OC(CO)C(O)C(O)C3OC(=O)/C=C/c3ccc(O)cc3)=COC(OC(=O)CC(C)C)C21 (stereo not given) | -29.7% [at 32.5 µM] (inactive) | –
CC1=CC(=O)CC(C)(CO)C1(O)/C=C/C(C)O[C@@H]1O[C@H](CO)[C@@H](O)[C@H](O)[C@H]1O (stereo not given in full) | -9.23% [at 57.1 µM] (inactive) | –
COC(=O)C1(C)c2[nH]c3ccccc3c2CCN1C(=O)CCl (stereo not given) | 60% (inactive) | –
Cc1[nH]c2ccccc2c1CCNC(=O)c1ccccc1F | 13.4% (inactive) | –
C=C[C@H]1[C@H](O[C@@H]2O[C@H](CO)[C@@H](O)[C@H](O)[C@H]2O)OC=C(C(=O)OC)[C@H]1CCOC(=O)c1cc(O)c(O)c(O)c1 | – | 15.8 µM (active)
N#Cc1c(Oc2ccc(F)c(NC(=O)Cc3cccc(C(F)(F)F)c3)c2)ccc2nc(NC(=O)C3CC3)sc12 | -16.3% (inactive) | –
CC[C@]12C=CCN3CC[C@@]4(c5cc([C@@]6(C(=O)OC)C[C@H]7C[C@@H](C(C)(F)F)CN(Cc8c6[nH]c6ccccc86)C7)c(OC)cc5N(C)[C@H]4[C@@](O)(C(=O)OC)[C@@H]1OC(C)=O)[C@@H]32 | 8.18% [at 32.5 µM] (inactive) | –
CC[C@H](NC(=O)[C@H](CS(=O)(=O)CC1CC1)N[C@@H](c1ccc(F)cc1)C(F)(F)F)C(=O)C(=O)NC1CC1 | 0% (inactive) | –
C=C[C@]1(C)C=C2CCC3C(C)(CCC[C@@]3(C)C(=O)O)C2CC1 (stereo not given in full) | – | 12.6 µM (active)
C=C1[C@H](OC(C)=O)[C@H]2[C@@H](OC(C)=O)[C@](C)(OC(C)=O)C[C@]2(OC(C)=O)C(=O)[C@H](C)/C=C/C(C)(C)C(=O)[C@H](OC(=O)C(C)CC)[C@H]1OC(C)=O (stereo not given in full) | 6.63% [at 32.5 µM] (inactive) | –
CC(C)C(=O)OC[C@H]1O[C@H](O[C@H]2O[C@H](CO)[C@@H](O)[C@H](O)[C@H]2O)[C@H](O)[C@@H](O)[C@@H]1O | 9.13% [at 57.1 µM] (inactive) | –
CC(C)c1cc(C(=O)N2CC[C@@H](NC(=O)C3CC3)C2)n[nH]1 | 0% (inactive) | –
COc1cc(Nc2nc3ccccc3nc2NS(=O)(=O)c2ccc(NC(=O)c3ccc(OC)c(C)c3)cc2)cc(OC)c1 | – | 2.82 µM (active)
CC1=CC(=O)CC2C1(O)CCC(C)C21CC(c2ccoc2)OC1=O (stereo not given) | 19.5% (inactive) | –
COc1ccc(-c2nc(-c3ccc(-c4cccc(Cl)c4)o3)[nH]c2-c2ccc(OC)cc2)cc1 | 8.88% (inactive) | –
CC(C)c1c2cc(-c3ccnc(NC4CCC(NC5CCOCC5)CC4)n3)ccc2nn1C (stereo not given) | 20.9% (inactive) | –
OC[C@H]1O[C@@H](OCCc2ccccc2)[C@H](O[C@@H]2OC[C@](O)(CO)[C@H]2O)[C@@H](O)[C@@H]1O | -9.41% [at 57.1 µM] (inactive) | –
O=C(NCc1ccccn1)Nc1nnc(-c2ccco2)o1 | 63% (inactive) | –
O=C(OC[C@H]1O[C@H](O[C@]2(CO)O[C@H](CO)[C@@H](O)[C@@H]2O)[C@H](O)[C@@H](O)[C@@H]1O)c1ccccc1 | 12.4% [at 57.1 µM] (inactive) | –

SMILES | activity change, negative = inhibition | Potency
O=C(NCc1ccc(F)cc1)C(=O)c1c[nH]c2ccccc12 | 33.8% (inactive) | –
O=C1CCC(c2ccccc2)(C2CCN(Cc3ccc(I)cc3)CC2)C(=O)N1 (stereo not given) | -23.2% (inactive) | –
CCOC(=O)CCN(C(=O)c1ccc2c(c1)nc(CNc1ccc(C(=N)N)cc1)n2C)c1ccccn1 | 25.2% (inactive) | –
C[C@@H]1COCCN1c1cc(C2(S(C)(=O)=O)CC2)nc(-c2cccc3[nH]ccc23)n1 | 44.5% (inactive) | –
NCc1c[nH]c(=S)n1[C@@H]1CCc2c(F)cc(F)cc2C1 | 30.5% (inactive) | –
O=C(O)CCCCCC[C@H]1C(=O)NC(=O)N1CC[C@@H](O)C1CCCCC1 | -21.7% (inactive) | –
CC(=O)O[C@]1(C(C)=O)CC[C@H]2[C@@H]3C[C@H](C)C4=CC(=O)C=C[C@]4(C)[C@@]3(F)[C@@H](O)C[C@@]21C | -3.63% (inactive) | –
C=C(C)C(=O)O[C@H]1CC2=CC(C/C(C)=C\[C@H]3OC(=O)C(=C)[C@H]13)OC2=O (stereo not given in full) | 21.6% (inactive) | –
CC1(C)CC[C@]2(C(=O)OC3OC(CO)C(O)C(O)C3O)CC[C@]3(C)C(=CCC4[C@@]5(C)CC[C@H](OC6OC(C(=O)O)C(O)C(OC7OC(CO)C(O)C(O)C7O)C6O)C(C)(C)C5CC[C@]43C)C2C1 (stereo not given in full) | -0.355% [at 32.5 µM] (inactive) | –
COc1cc2occc2c(O[C@@H]2O[C@H](CO)[C@@H](O)[C@H](O)[C@H]2O)c1CCC(=O)O | -28.4% [at 57.1 µM] (inactive) | –
C=C[C@H]1[C@H](O[C@@H]2O[C@H](CO)[C@@H](O)[C@H](O)[C@H]2O)OC=C(C(=O)OC)[C@H]1C[C@@H]1c2cc(O)c(O)cc2CCN1C(C)=O | 9.22% [at 32.5 µM] (inactive) | –
Cc1nc(NC(=O)N2CCCC2C(N)=O)sc1-c1csc(C(C)(C)C)n1 (stereo not given) | -1.75% (inactive) | –
C#CCN(Cc1cc2c(=O)n(C)c(CN3CCN(C)CC3)nc2cc1Cl)c1ccc(C(=O)NCc2cccnc2)cc1 | 0.631% (inactive) | –
C=C1C(=O)OC2CC3(C)C(CC12)C(C)=CC(O)C3OC(C)=O (stereo not given) | – | 25.1 µM (active)
COC(=O)[C@@]1(c2ccc(C)cc2)C[C@H]1CN1CCC(O)(c2ccccc2)CC1 | 96.2% (inactive) | –
CC(C)(C)CCN1C[C@@H]2C(CNC(=O)c3cc(Cl)cc(Cl)c3)[C@@H]2C1 (stereo not given in full) | 10.4% (inactive) | –
CC(C)CC(=O)O[C@@H]1OC=C(CO[C@@H]2O[C@H](CO)[C@@H](O)[C@H](O)[C@H]2O)[C@H]2[C@@H]3O[C@H]3[C@@](O)(CO)[C@@H]12 | 19.4% [at 57.1 µM] (inactive) | –
CC1=C(C(=O)O)/C(=C\CO[C@@H]2O[C@H](CO)[C@@H](O)[C@H](O)[C@H]2O)C(OC(=O)/C=C/c2ccc(O)cc2)C1 (stereo not given in full) | -10.6% [at 57.1 µM] (inactive) | –
COc1ncc(Nc2ncc([C@@H](C)N3CCN(S(C)(=O)=O)CC3)cc2-c2nc(C)nc(N)n2)cc1F | – | 44.7 µM (active)
CC(C)CNCc1ccc(-c2ccccc2S(=O)(=O)N2CCCC2)cc1 | 0% (inactive) | –
